This is one part of a sample in which hits are shown more often than they occur.
Pf Dd2 growth – qHTS Primary assay for Inhibitors of Plasmodium falciparum Dd2 growth in vitro | P. falciparum Dd2 growth, SYBR Green, 72 h | Potency, µM (highest dose often 28.9 µM), hits mostly inhibitors | 4.3% of 120,000 active; active = well fitted inhibition curve with a large enough effect; note: nearly all actives have a fitted effect of over 65% in size
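Infected erythrocytes (Dd2, 0.3% parasitemia, 2.5% hematocrit final) are added to compound in RPMI-1640/Albumax II medium, grown 72 h at 37C in low oxygen, then lysed with saponin/Triton-X containing SYBR Green and read by fluorescence.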
Hits are given with their value; [ ] = remark or other dose.

CCOCCOC1CCN(C(=O)c2ccc(OC)cc2)CC1 was read as Pf Dd2 growth inactive.
Cc1ccccc1C(=O)NCCc1csc(-c2ccc(C(F)(F)F)cc2)n1 was read as Pf Dd2 growth inactive.
For O=C(Nc1ccsc1)N[C@H]1C[C@H]2C(=O)NC[C@@H](CCC(=O)N3CCCC3)N2C1 the results were Pf Dd2 growth inactive.
`Cc1oc(-c2cccc(Cl)c2)nc1CN1CCC(C(=O)NCCCN2CCN(c3ccccc3F)CC2)CC1` gave Pf Dd2 growth inactive.
Nc1c(C(=O)Nc2ccccc2Cl)nnn1Cc1cccc(Cl)c1 was read as Pf Dd2 growth 7.1µM.
For Cc1cc(C)cc(-n2ccn(CC(=O)Nc3cc(C)ccc3C)c(=O)c2=O)c1 the results were Pf Dd2 growth inactive.
Cc1ccc(C(=O)N2CCC(c3n[nH]c(=O)n3-c3ccccc3)CC2)cc1 was read as Pf Dd2 growth inactive.
For CN1CC(=O)N(C2CCCNC2)Cc2c(NCCN3CCOCC3)ncnc21 (configuration not stated) the results were Pf Dd2 growth inactive.
For CCn1ncc(N2CCCC(CC(=O)N3CCSCC3)C2)cc1=O (configuration not stated) the results were Pf Dd2 growth inactive.
`COc1cc(F)ccc1-c1cc2c(nc1-c1ccccc1)nc(C(=O)NCCN(C)C)n2C` gave Pf Dd2 growth 2.5µM.
NCCc1cccc(CN2CCC(OCc3ccccc3)CC2)c1 was read as Pf Dd2 growth 4.5µM.
O=C(C1CC1)N1CC(Oc2ccccc2-c2nc(-c3cnccn3)no2)C1 was read as Pf Dd2 growth 7.9µM.
`CC(C)c1ccc(NS(=O)(=O)c2cc(Br)cc3c2N(C(=O)C2CC2)CC3)cc1` gave Pf Dd2 growth inactive.
`CCNC(=O)Cn1c(-c2cccs2)cc2ccccc21` gave Pf Dd2 growth inactive.
For COc1cccc2cc(-c3nc(-c4ccc(C)cc4)c(C)s3)c(=O)oc12 the results were Pf Dd2 growth inactive.
`C[C@@H]1CN(C(=O)CCc2ccc(F)cc2F)C[C@@]1(O)C1CCC1` gave Pf Dd2 growth inactive.
Screening Cc1ccc(N2C(=O)N(Cc3cc(=O)n4ccccc4n3)c3ccccc3S2(=O)=O)cc1Cl returned Pf Dd2 growth 10µM.
Screening COc1cccc(NC(=O)CN2C(=O)NC3(CCCCC3)C2=O)c1 returned Pf Dd2 growth inactive.
NC1CCN(C(=O)C2CCN(c3nc(-c4ccccc4)nc4c3CCC4)CC2)C1 (configuration not stated) was read as Pf Dd2 growth inactive.
O=C(Cn1c(=O)oc2ccccc21)NCc1ccc(Cl)cc1 was read as Pf Dd2 growth inactive.
CN1CCC(Oc2nccnc2N2CCOCC2)C1 (configuration not stated) was read as Pf Dd2 growth inactive.
For Cc1nc2c(-c3ccccc3)c(C)nn2c(C)c1CCC(=O)Nc1ccccc1F the results were Pf Dd2 growth inactive.
For O=C(NCc1nnc2ccc(-c3ccccc3)nn12)c1ccccn1 the results were Pf Dd2 growth inactive.
COc1ccc(C2=Nc3ccccc3NC(c3cccs3)=N2)cc1 was read as Pf Dd2 growth inactive.
COc1ccc(C[C@H](NC(=O)C2=C[C@@H](NC(=O)Nc3ccc(F)cc3F)[C@@H](O)[C@H](O)C2)C(N)=O)cc1 was read as Pf Dd2 growth inactive.
Cc1ccc(C)c(N2CCN(CCCNC(=O)Cn3c(-c4cccs4)cc4ccccc43)CC2)c1 was read as Pf Dd2 growth 7.94µM.
`O=C(c1csc(Cc2ccccc2)n1)N1Cc2ccccc2C(O)C1` (configuration not stated) gave Pf Dd2 growth inactive.
`CN(Cc1cccnc1)C1CN(C(=O)C2CC2)C1` gave Pf Dd2 growth inactive.
Screening c1cncc(-c2ccnc(NCCc3noc(C4CCCC4)n3)n2)c1 returned Pf Dd2 growth inactive.
For COCCN1C(=O)[C@H]2CN(Cc3ccccc3OC(F)(F)F)C[C@H]2C1=O the results were Pf Dd2 growth inactive.
For COCC1CN(S(=O)(=O)c2ccc(C)cc2)CC12CCOCC2 (configuration not stated) the results were Pf Dd2 growth inactive.
Screening COc1ccc(NC(=O)c2cc3c(C)nn(-c4ccccc4)c3s2)c(OC)c1 returned Pf Dd2 growth inactive.
Cc1ccc(C)c(N2CCN(CCCNc3ncnc4onc(-c5ccc(Cl)cc5)c34)CC2)c1 was read as Pf Dd2 growth inactive.
Screening CCc1cc(=O)n(CC(=O)Nc2ccc(C(C)=O)cc2)c(N2CCOCC2)n1 returned Pf Dd2 growth inactive.
Screening COCCN1CC(CO)C2(CCN(Cc3ccc(F)c(F)c3)CC2)C1 (configuration not stated) returned Pf Dd2 growth inactive.
For COc1ccc2c(CNCc3cccs3)c(C(=O)O)n(Cc3ccccc3)c2c1 the results were Pf Dd2 growth inactive.
COCC1CCCCN1C(=O)c1ccc2oc(CCc3ccccc3)nc2c1 (configuration not stated) was read as Pf Dd2 growth inactive.
Screening COc1ccccc1CC(=O)N1CCCc2ncc(C(=O)NCCOc3ccccc3)cc21 returned Pf Dd2 growth inactive.
For NC(=O)COc1cccc(C(=O)N2CCC3(CC2)OCCCC3O)c1 (configuration not stated) the results were Pf Dd2 growth inactive.
O=C(COc1ccccc1)N1CCC(O)(c2csc(CN3CCc4ccccc4C3)n2)CC1 was read as Pf Dd2 growth inactive.
For Cc1ccc(NC(=O)CCS(=O)(=O)c2cc(Br)cc3c2N(C(=O)C2CC2)CC3)cc1 the results were Pf Dd2 growth 1µM.
Screening Cc1ccc(OCCSc2nnc(-c3cccs3)o2)cc1Cl returned Pf Dd2 growth inactive.
For CCc1ccc(S(=O)(=O)c2cn(Cc3ccc(OC)cc3)c3cc(OC)c(OC)cc3c2=O)cc1 the results were Pf Dd2 growth 11.2µM.
`Cc1c(C(=O)N2CCOCC(CO)C2)n(C)c2c(C)cccc12` (configuration not stated) gave Pf Dd2 growth inactive.
Screening C#CCNC(=O)C[C@@H]1c2nc(NC(=O)c3ccc(C(C)(C)C)cc3)sc2C[C@@H]2[C@](C)(CO)[C@H](O)CC[C@]21C returned Pf Dd2 growth 4µM.
Screening CC(C)C(=O)N1CCC2(CC1)CC(N(Cc1ccccc1)C1CC1)CCO2 (configuration not stated) returned Pf Dd2 growth inactive.
`O=C(CN1CCSc2ccccc21)N1CCN(c2cccc(Cl)c2)CC1` gave Pf Dd2 growth inactive.
Screening Cc1ocnc1C(=O)N1CCC2(CC1)CN(CC(C)c1ccccc1)C(=O)O2 (configuration not stated) returned Pf Dd2 growth inactive.

Assay outcomes from PubChem.
